# Laboratory results: PubChem BioAssay
# Values without a mark were called inactive. Calls of active or inactive are those of the source. Rule as the data show it: active = fold change permeability below about 0.7 or above about 1.3; inactive = in between.
# Assay: modulators of brain endothelial barrier permeability, primary screen, cell-based, FITC-avidin fluorescence, HTS (AID 1963498); also: test concentration not given here
# Settings: actives lie on both sides
row,SMILES,fold change permeability
1,CCCCCCCCCCCCCCCCCCOC[C@H](COP(=O)([O-])OCC[N+](C)(C)C)OC,1.5 (active)
2,C[C@@H](N)C1CCC(C(=O)Nc2ccncc2)CC1 (some centres undefined),1.2
3,CCN(CC)Cc1ccc(C(=O)N(CCc2ccccc2OC)[C@@H]2CCNC2)cc1,0.9
4,COc1cc2ncnc(-n3nc(-c4ccccn4)nc3N)c2cc1OC,2 (active)
5,O=C1NCC2(CCN(CCc3ccccc3)CC2)O1,1
6,COc1ccc(C2CNC(=O)C2)cc1OC1CCCC1 (centres undefined),1.1
7,COc1ccc2[nH]c([S@@](=O)Cc3ncc(C)c(OC)c3C)nc2c1,0.9
8,CC(=O)c1ccc(S(=O)(=O)NC(=O)NC2CCCCC2)cc1,1.1
9,c1ccc2c(CC3=NCCN3)cccc2c1,0.9
10,COc1cc(C(C)=O)ccc1OCCCN1CCC(c2noc3cc(F)ccc23)CC1,1.3 (active)
11,CCCCCCNc1nc(NC2CCN(C)CC2)c2cc(OC)c(OC)cc2n1,1
12,N[C@@H](Cc1ccc(O)c(O)c1)C(=O)O,0.8
13,COc1ccccc1N1CCN(CCCCN2C(=O)c3ccccc3C2=O)CC1,0.9
14,NCCS(=O)(=O)O,0.8
15,O=C(O)Cc1ccc(O)c(O)c1,1
16,Cc1ccc(-n2sc(=O)n(Cc3ccc(F)cc3)c2=O)cc1,1.1
17,CCOC(=O)[C@@H](N)CCC(=O)N[C@@H](CSCc1ccccc1)C(=O)N[C@@H](C(=O)OCC)c1ccccc1,1.3 (active)
18,O=C(Cc1ccccc1)Nc1nnc(CCSCCc2nnc(NC(=O)Cc3ccccc3)s2)s1,1.5 (active)
19,NS(=O)(=O)c1cc2c(cc1Cl)NC=NS2(=O)=O,0.9
20,O=C(O)/C=C\C(=O)Nc1ccc(Oc2cccc(Oc3ccc(NC(=O)/C=C\C(=O)O)cc3)c2)cc1,0.9

row,SMILES,fold change permeability
1,CN1CCC[C@@H]1CCO[C@](C)(c1ccccc1)c1ccc(Cl)cc1,1.1
2,CCc1cccc(N(C)C(N)=Nc2cccc3ccccc23)c1,1.1
3,CCCN(CCC)C(=O)C(CCC(=O)O)NC(=O)c1ccccc1 (centres undefined),0.7 (active)
4,Cn1cnc2c1c(=O)[nH]c(=O)n2C,1.3 (active)
5,O=c1[nH]c2ccccc2n1CCN1CCN(c2cccc(C(F)(F)F)c2)CC1,1.5 (active)
6,CC(=O)NNC(=O)N1Cc2ccccc2Oc2ccc(Cl)cc21,0.7 (active)
7,O=C1Cc2cc(CCN3CCN(c4nsc5ccccc45)CC3)c(Cl)cc2N1,0.9
8,CCC(C)N(C)C(=O)c1cc2ccccc2c(-c2ccccc2Cl)n1 (centres undefined),0.9
9,Nc1ncnc2c1ncn2C1CCCO1 (centres undefined),1
10,COC(=O)C(N)Cc1ccc(Cl)cc1 (centres undefined),1.1
11,Oc1cc2c(cc1O)C(c1ccccc1)CNCC2 (centres undefined),0.7 (active)
12,CC(=O)N[C@H]1[C@H]([C@H](O)[C@H](O)CO)OC(C(=O)O)=C[C@@H]1N=C(N)N,0.9
13,Cc1scc2c1N(C(=O)CN1CCN(C)CC1)c1ccccc1NC2=O,0.8
14,CC(CN1c2ccccc2Sc2ccccc21)N(C)C (centres undefined),1.2
15,COc1ccc(Cl)cc1C(=O)NCCc1ccc(S(=O)(=O)NC(=O)NC2CCCCC2)cc1,0.7 (active)
16,Nc1nc(-c2ccccc2)c(Br)c(=O)[nH]1,1.7 (active)
17,Nc1nc2c(ncn2[C@@H]2O[C@H](CO)[C@@H](O)[C@@H]2O)c(=O)[nH]1,2.1 (active)
18,COc1cc(C(O)C(=O)O)ccc1O (centres undefined),1
19,Cc1nnc(SCC2=C(C(=O)O)N3C(=O)[C@@H](NC(=O)Cn4cnnn4)[C@H]3SC2)s1,0.9
